Hit rate of the full screen: of about 2,400 compounds, about 580 (24%) were called active. A selection follows. A number with no mark means an inactive call.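 The calls were made as follows: active = activity change at or above the mean plus 3 SD of buffer wells without dofetilide, per plate; inactive = the rest.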
Target: Potassium voltage-gated channel subfamily KQT member 2 (Rattus norvegicus) (UniProt O88943)
Assay: rat KCNQ2 channel activation by compounds alone, confirmation, counter-screen for hERG block protector project, cell-based, CHO, FluxOR thallium flux (AID 1942);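 also: normalized value minus buffer-control mean plus three SD of buffer wells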
Conditions: CHO-KCNQ2 cells, FluxOR thallium flux fluorescence; at 10 µM; active compounds read high

Chain of Potassium voltage-gated channel subfamily KQT member 2 (Rattus norvegicus) (O88943 whole entry, looked up): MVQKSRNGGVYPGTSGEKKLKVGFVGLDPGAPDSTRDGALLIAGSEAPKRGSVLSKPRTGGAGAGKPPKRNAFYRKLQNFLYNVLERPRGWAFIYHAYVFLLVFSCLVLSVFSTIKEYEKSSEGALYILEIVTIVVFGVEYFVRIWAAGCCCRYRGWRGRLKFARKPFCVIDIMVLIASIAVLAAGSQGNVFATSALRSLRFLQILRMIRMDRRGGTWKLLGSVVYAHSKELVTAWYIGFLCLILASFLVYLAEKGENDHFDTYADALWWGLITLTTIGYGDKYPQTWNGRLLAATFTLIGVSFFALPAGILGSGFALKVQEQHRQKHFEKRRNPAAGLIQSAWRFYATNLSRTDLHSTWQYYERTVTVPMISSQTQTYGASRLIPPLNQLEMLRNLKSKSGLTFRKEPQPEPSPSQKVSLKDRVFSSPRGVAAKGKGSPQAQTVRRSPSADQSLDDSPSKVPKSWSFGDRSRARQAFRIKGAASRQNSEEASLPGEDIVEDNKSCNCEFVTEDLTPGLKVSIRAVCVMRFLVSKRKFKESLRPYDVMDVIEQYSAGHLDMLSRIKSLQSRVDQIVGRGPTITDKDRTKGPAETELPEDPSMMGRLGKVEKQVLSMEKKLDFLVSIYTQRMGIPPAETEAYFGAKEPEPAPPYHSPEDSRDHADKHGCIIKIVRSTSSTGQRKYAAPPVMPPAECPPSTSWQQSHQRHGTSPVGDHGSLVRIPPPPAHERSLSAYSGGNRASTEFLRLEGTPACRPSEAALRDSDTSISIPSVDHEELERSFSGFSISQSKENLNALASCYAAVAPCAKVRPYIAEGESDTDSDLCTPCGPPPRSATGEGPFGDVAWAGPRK

Row | SMILES | activity change, less the hit threshold
1 | CCc1ccccc1NC(=O)CC1CS(=O)(=O)CC1CC(=O)Nc1ccccc1CC (stereo not drawn) | -17%
2 | COc1cc(OC)cc(C(=O)OCC(=O)N(C)c2ccccc2)c1 | -28%
3 | COc1ccccc1C(=O)NC(=S)NNC(=O)c1sc2ccccc2c1Cl | 77% (active)
4 | CC(C)CC1C(C#N)=C(N)Oc2n[nH]c(-c3cccs3)c21 (stereo not drawn) | -12.4%
5 | COc1cc(OC)cc(C(=O)NC(=S)Nc2ccc(NC(=O)c3ccco3)cc2)c1 | -20.6%
6 | Cc1oc(/N=C/c2ccc(F)cc2)c(C#N)c1C | -16.1%
7 | NC(=O)C1CCN(C(=O)CCC(=O)c2ccc(F)cc2)CC1 | -12.6%
8 | O=C(CC(=O)c1ccccc1O)c1cccc(F)c1 | -11.1%
9 | O=C(NC(=S)N(Cc1ccccc1)Cc1ccccc1)c1ccccc1F | 38.8% (active)
10 | CC(Sc1n[nH]c(=O)[nH]c1=O)C(=O)OCc1ccccc1 (stereo not drawn) | -11.2%
11 | Cc1onc(-c2ccccc2)c1C(=O)NC(=S)Nc1sc2c(c1C#N)CCC(C)C2 (stereo not drawn) | -3.3%
12 | O=C(c1c(O)c2ccccc2oc1=O)C1CCCCC1 | -4.8%
13 | CCOc1cc(N2CCOCC2)c(OCC)cc1NC(=O)Cn1nc(C)c([N+](=O)[O-])c1C | -16.6%
14 | NC(=O)CC1NC(=O)c2ccccc21 (stereo not drawn) | -13.3%
15 | CCOc1cccc(C(=O)Nc2ccc3[nH]ncc3c2)c1 | -15.8%
16 | Cn1nc(C(F)(F)F)c(-c2ccc(Br)cc2)c1NC(=O)c1cccnc1 | -21.4%
17 | Cc1cccc(/C=N/NC(=O)c2cc(Br)ccc2O)n1 | 0.2% (active)
18 | Cc1[nH]c(=O)[nH]c(=O)c1S(=O)(=O)N1CCC(C(=O)NC(C)c2ccccc2)CC1 (stereo not drawn) | -19.6%
19 | CCN1C(=O)c2cccc3c(S(=O)(=O)NCC4CCCO4)ccc1c23 (stereo not drawn) | -21.6%
20 | CCCOc1ccc(CN(CCC#N)C(=S)NC(=O)c2ccccc2)cc1 | 7.3% (active)
21 | NC(=O)Cn1nnc(-c2ccc(CN3CCCCC3)cc2)n1 | -14.8%

Row | SMILES | activity change, less the hit threshold
22 | Cc1cccc(N2CCN(C(=O)C3CCN(S(=O)(=O)c4cccnc4)CC3)CC2)c1C | -14.6%
23 | O=C(COC(=O)C1CCC(=O)N1)Nc1ccc(Oc2ccccc2)cc1 (stereo not drawn) | -11%
24 | COc1ccc2c(c1)O[C@@H](c1cccc(C(F)(F)F)c1)[C@H](OC(=O)NCCc1ccc(OC)c(OC)c1)C2=O | -11%
25 | CC(C)[C@H](NC(=O)c1ccco1)C(=O)OCC(=O)Nc1cccc(F)c1 | -22%
26 | CCOc1ccc(NC(=S)NS(=O)(=O)c2cc(Br)ccc2OCC)cc1 | 35.9% (active)
27 | CC(C)(C)c1csc(NC(=O)C2=COCCO2)n1 | -13%
28 | CCCCCCCCCCn1c2c(c(=N)c3c1CCC3)CCC2 | 26.3% (active)
29 | CC(C)(C)c1ccccc1NC(=S)NC1CCCC1 | -7.6%
30 | Cc1cc(-c2cccc(Br)c2)c(C#N)c(N)n1 | -13.8%
31 | CCCn1c(CC)nc([N+](=O)[O-])c1S(=O)(=O)c1ccccc1 | -4.3%
32 | Cc1ccc(S(=O)(=O)N2CCOCC2)cc1NC(=O)CSc1nc2ccccc2c(=O)n1Cc1ccccc1 | -8.2%
33 | CNC(=S)Nc1sc2c(c1C(=O)OC)CCC2 | 8.9% (active)
34 | CCSc1nc(=S)cc(C)[nH]1 | 48.7% (active)
35 | Cc1ccc(-c2csc3nc[nH]c(=S)c23)cc1C | 2.5% (active)
36 | CC1CCc2sc(-c3n[nH]c(=S)o3)cc2C1 (stereo not drawn) | 20.7% (active)
37 | CC1CCCCC1NC(=S)NC(=O)c1cccs1 (stereo not drawn) | 27.8% (active)
38 | CNC(=O)c1ccc(NC(=O)CN2c3cccc4cccc(c34)S2(=O)=O)cc1 | -18.1%
39 | COc1ccc2[nH]c3c(=O)n(CCN4CCOCC4)cnc3c2c1 | -15.3%
40 | CCOC(=O)c1sc2nc(C)[nH]c(=S)c2c1C | 4.9% (active)
41 | CC(=O)c1c(C)[nH]c(-c2ccccc2)nc1=S | -7.7%
42 | COc1cc2c(cc1OC)CN(C(=O)c1ccc3nc[nH]c3c1)CC2 | -2.1%

Row | SMILES | activity change, less the hit threshold
43 | O=C(NC(=S)N1CCN(c2nc(-c3ccccc3)cs2)CC1)c1cncc(Br)c1 | 45.1% (active)
44 | CCOC(=O)c1cnc(-n2nc(C)cc2C)nc1NNc1nc(-c2ccccc2)cc(-c2ccccc2)n1 | -15%
45 | CCOC(=O)C1=C(c2ccccc2)NC(=O)NC1c1ccc(O)c(Cl)c1 (stereo not drawn) | 0.1% (active)
46 | COc1cccc2sc(Nc3nnc(-c4cccs4)o3)nc12 | 53.9% (active)
47 | Cn1c(=O)c2sc3c(c2n(CC(=O)Nc2ccccc2)c1=O)COC(C)(C)C3 | -11.1%
48 | O=C(O)c1sccc1OCc1ccccc1 | -0.9%
49 | Cc1ccccc1NC1=C/C(=N\S(=O)(=O)c2ccc(C(=O)O)cc2)c2ccccc2C1=O | 10% (active)
50 | CN1C(=O)CSc2ccc(NC(=O)N3CCc4ccccc43)cc21 | -21.5%
51 | O=c1c([N+](=O)[O-])c(N2CCCCC2)c2ccccc2n1-c1ccccc1 | -20.7%
52 | O=C(CSc1nc2ccc(NC(=O)c3ccccc3C(=O)O)cc2s1)Nc1c(Cl)cccc1Cl | -7.3%
53 | CC(=O)c1ccc2c3c(cccc13)CC2 | -12.7%
54 | C=C(C)C1CC=C(C)/C(=N/NC(=O)CCC(=O)Nc2ccccc2Cl)C1 (stereo not drawn) | -11.1%
55 | Cc1cc(=O)oc2c3c(cc(OCC(=O)N[C@@H](Cc4ccccc4)C(=O)O)c12)OC(C)(C)CC3 | -6.7%
56 | COc1ccc(C(=O)NNC(=O)C(=O)NC2CCCCC2)cc1 | -1.7%
57 | CCCCCN(C(=O)CCC(=O)OCC(=O)N(C)C1CCCCC1)c1c(N)n(CCCC)c(=O)[nH]c1=O | -22.7%
58 | O=C(Nc1ccc(N2CCOCC2)cc1)c1ccc(S(=O)(=O)N2CCCCC2)cc1 | -20.8%
59 | CC(C)(C)c1ccc(C(=O)NC(=S)N2CCCC2)cc1 | -7.6%
60 | Cc1sc2ncnc(SCC(=O)c3ccc(O)cc3O)c2c1C | 2.9% (active)
61 | CCOC(=O)Cc1csc(NC(=S)NC(=O)C(C)(C)C)n1 | -1.3%
62 | O=C(COC(=O)/C=C/c1ccc2c(c1)OCO2)NC1CC1 | -11.4%
63 | O=C(NC(=S)Nc1nc(-c2cccc([N+](=O)[O-])c2)cs1)c1ccccc1Cl | -10.8%

Source: PubChem BioAssay AID1942 (Johns Hopkins Ion Channel Center, 2009)
